Active and inactive are the calls of the source. The call rests on the fitted dose curve; in most records, active means well fitted curve in the direction sought with a large enough effect; inconclusive means small, poorly fitted or top-dose-only effect, or another doubt; inactive means no such curve, though single readings can be large or run the other way.
Assay: qHTS for compounds that reverse cellular toxicity of Amyloid beta (A-beta) peptide in yeast: LOPAC Validation Assay (AID 720559)
Conditions: yeast expressing A-beta; series mostly up to 46.1 µM
Text: The A-beta peptide is produced by the processing of the amyloid precursor protein (APP) by two proteases, beta and gamma secretases. […] A-beta42 is regarded as the most amyloidogenic form due to its hydrophobicity; however, precisely how A-beta42 induces neurotoxicity is unclear. To understand further this biology and its potential therapeutic implications for human neurodegenerative disease, a quantitative high-throughput screen for compounds that reverse the cellular toxicity of the A-beta peptide was developed.
A yeast based screen was used because it recapitulates the salient feature of protein mis-folding disorder accurately. This cell-based phenotypic screen provides a significant, unbiased advantage by letting the compounds and models inform us which proteins or pathways are most relevant. The ideal chemical candidates would therefore have activity in both our primary yeast and secondary neuronal toxicity assays, as well as in mouse models. They will be valuable tools for dissecting diverse protein homeostasis pathologies and could potentially become the focus for future pre-clinical development. For this […] assay, inhibition of A-beta rescues the toxic effect in the yeast cell, resulting in increase of signals.
NIH Chemical Genomics Center [NCGC]
NIH Molecular Libraries Probe Centers Network [MLPCN]
Assay Submitter (PI): Susan Lindquist, Whitehead Institute, Massachusetts Institute of Technology
[1] Vassar R,et al (1999). Beta-secretase cleavage of Alzheimer's amyloid precursor protein by the transmembrane aspartic protease BACE. Science. 286: 735-741.
[2] Yan R, et al (1999). Membrane-anchored aspartyl protease with Alzheimer's disease beta-secretase activity. Nature.
Two and a half microliter / well of yeast growth medium were dispensed in a 1536 assay plate. Compounds were pinned using the Kalypsys robotic system followed by addition of 2.5 uL / well yeast solution. The assay plates were incubated at 30 C. After 48 hr, the absorbance signal at 600 nm was obtained using the PerkinElmer ViewLux plate reader to assess yeast growth. The data was normalized to the positive control of an equimolar mixture of ferric chloride (FeCl3) and clioquinol and to the negative control DMSO.

Compound	outcome
O=c1cc(O)cc(/C=C/c2ccc(O)c(O)c2)o1	inactive
NC1CCN(O)C1=O (stereo not given)	inactive
Nc1ncnc2c1nc(Sc1ccc(Cl)cc1)n2[C@H]1OC2COP(=O)(O)O[C@@H]2C1O (stereo not given in full)	inactive
CC1=C(C(=O)O)N2C(=O)[C@@H](NC(=O)C(N)C3=CCC=CC3)[C@H]2SC1 (stereo not given in full)	inactive
CC(C)NC[C@H](O)COc1cccc2ccccc12	inactive
CN1CC(O)C(O)C(O)C1CO (stereo not given)	inactive
CN1Cc2sccc2C(c2ccc(O)c(O)c2)C1 (stereo not given)	inactive
NC(N)=NC(N)=Nc1ccccc1	inactive
C=C1C[C@@]23CC[C@H]4[C@@](C)(CCC[C@@]4(C)C(=O)O)[C@@H]2CC[C@]1(O)C3	inactive
NC(N)=[N+]1CCc2ccccc2C1	inactive
Nc1ccc(-c2ccc3ccccc3n2)cc1	inactive
Nc1ncnc2c1ncn2C1CCCC1	inactive
NC(=Nc1ccccc1)NC(=O)c1nc(Cl)c(N)nc1N	inactive
CCCCOc1cc(CC2CNC(=O)N2)ccc1OC (stereo not given)	inactive
NS(=O)(=O)c1cccc2c1c([N+](=O)[O-])cc1nc(O)c(O)nc12	inactive
CCCn1c(=O)c2c(ncn2C)n(CCC)c1=O	inactive
C=CCN1CCc2cc(O)c(O)cc2C(c2ccccc2)C1 (stereo not given)	inactive
N[C@H](C(=O)O)[C@H](O)C(=O)O	inactive
CC[C@@H]1Cc2cc(O)ccc2C2=C1c1ccc(O)cc1C[C@H]2CC	inactive
C=CC[C@H](N)C(=O)O	inactive

Compound	outcome
Nn1nnc2ccccc21	inactive
N#CC(C#N)=C(N)/C(C#N)=C/c1ccc(O)cc1	inactive
CN1CCCC1CCOC(C)(c1ccccc1)c1ccc(Cl)cc1 (stereo not given)	inactive
Cc1cccc(C)c1OCC(N)C(C)C (stereo not given)	inactive
CCC1(O)CC2CN(CCc3c([nH]c4ccccc34)[C@@](C(=O)OC)(c3cc4c(cc3OC)N(C=O)C3[C@]45CCN4CC=C[C@@](CC)([C@@H](OC(C)=O)[C@]3(O)C(=O)OC)[C@H]45)C2)C1 (stereo not given in full)	inactive
CCN(CC)CCOC(=O)c1cc(Cl)c(N)cc1OC	inactive
Cc1nc(N=Nc2ccc(S(=O)(=O)O)cc2S(=O)(=O)O)c(COP(=O)(O)O)c(C=O)c1O	inactive
CCCCCCCCCCC/C=C\C(C)(C)/C=C\CCCC(=O)O	inactive
CCN(CC)CCCCCCCCOC(=O)c1cc(OC)c(OC)c(OC)c1	inactive
C=C(C)C1CC=C(C(=O)O)CC1 (stereo not given)	inactive
COC(=O)[C@H](NC(=O)c1cc(-c2ccccc2)nc2ccccc12)c1ccccc1	inactive
OC[C@H]1O[C@H](n2cnc3c(N[C@H]4CCC[C@@H]4O)ncnc32)[C@H](O)[C@@H]1O	inactive
O=C(O)c1cccnc1C(=O)O	inactive
O=C(O)/C(=C/c1c(C(=O)O)[nH]c2cc(Cl)cc(Cl)c12)c1ccccc1	inactive
O=C(O)/C=C/c1cnc[nH]1	inactive
CCc1ccc2c(-c3cccc(Cl)c3)nc(=O)n(CC)c2n1	inactive
CCCc1c(-c2ccc(O)cc2)nn(-c2ccc(O)cc2)c1-c1ccc(O)cc1	inactive
O=C(O)CCC(=O)N1CCCC1C(=O)O (stereo not given)	inactive
COC1(C2=NCCN2)COc2ccccc2O1 (stereo not given)	inactive
COc1cc(N)c(Cl)cc1C(=O)OCCN1CCCCC1	inactive
